The values that follow come from the supplement of paper PMC10849652.

Targets with a hit are over-represented here; the source holds about 8,800 in all. About 0.5% of all pairs of compound and target were hits. Values without a mark were called inactive.

UniProt Q71F56, sequence (Q71F56 whole entry, looked up): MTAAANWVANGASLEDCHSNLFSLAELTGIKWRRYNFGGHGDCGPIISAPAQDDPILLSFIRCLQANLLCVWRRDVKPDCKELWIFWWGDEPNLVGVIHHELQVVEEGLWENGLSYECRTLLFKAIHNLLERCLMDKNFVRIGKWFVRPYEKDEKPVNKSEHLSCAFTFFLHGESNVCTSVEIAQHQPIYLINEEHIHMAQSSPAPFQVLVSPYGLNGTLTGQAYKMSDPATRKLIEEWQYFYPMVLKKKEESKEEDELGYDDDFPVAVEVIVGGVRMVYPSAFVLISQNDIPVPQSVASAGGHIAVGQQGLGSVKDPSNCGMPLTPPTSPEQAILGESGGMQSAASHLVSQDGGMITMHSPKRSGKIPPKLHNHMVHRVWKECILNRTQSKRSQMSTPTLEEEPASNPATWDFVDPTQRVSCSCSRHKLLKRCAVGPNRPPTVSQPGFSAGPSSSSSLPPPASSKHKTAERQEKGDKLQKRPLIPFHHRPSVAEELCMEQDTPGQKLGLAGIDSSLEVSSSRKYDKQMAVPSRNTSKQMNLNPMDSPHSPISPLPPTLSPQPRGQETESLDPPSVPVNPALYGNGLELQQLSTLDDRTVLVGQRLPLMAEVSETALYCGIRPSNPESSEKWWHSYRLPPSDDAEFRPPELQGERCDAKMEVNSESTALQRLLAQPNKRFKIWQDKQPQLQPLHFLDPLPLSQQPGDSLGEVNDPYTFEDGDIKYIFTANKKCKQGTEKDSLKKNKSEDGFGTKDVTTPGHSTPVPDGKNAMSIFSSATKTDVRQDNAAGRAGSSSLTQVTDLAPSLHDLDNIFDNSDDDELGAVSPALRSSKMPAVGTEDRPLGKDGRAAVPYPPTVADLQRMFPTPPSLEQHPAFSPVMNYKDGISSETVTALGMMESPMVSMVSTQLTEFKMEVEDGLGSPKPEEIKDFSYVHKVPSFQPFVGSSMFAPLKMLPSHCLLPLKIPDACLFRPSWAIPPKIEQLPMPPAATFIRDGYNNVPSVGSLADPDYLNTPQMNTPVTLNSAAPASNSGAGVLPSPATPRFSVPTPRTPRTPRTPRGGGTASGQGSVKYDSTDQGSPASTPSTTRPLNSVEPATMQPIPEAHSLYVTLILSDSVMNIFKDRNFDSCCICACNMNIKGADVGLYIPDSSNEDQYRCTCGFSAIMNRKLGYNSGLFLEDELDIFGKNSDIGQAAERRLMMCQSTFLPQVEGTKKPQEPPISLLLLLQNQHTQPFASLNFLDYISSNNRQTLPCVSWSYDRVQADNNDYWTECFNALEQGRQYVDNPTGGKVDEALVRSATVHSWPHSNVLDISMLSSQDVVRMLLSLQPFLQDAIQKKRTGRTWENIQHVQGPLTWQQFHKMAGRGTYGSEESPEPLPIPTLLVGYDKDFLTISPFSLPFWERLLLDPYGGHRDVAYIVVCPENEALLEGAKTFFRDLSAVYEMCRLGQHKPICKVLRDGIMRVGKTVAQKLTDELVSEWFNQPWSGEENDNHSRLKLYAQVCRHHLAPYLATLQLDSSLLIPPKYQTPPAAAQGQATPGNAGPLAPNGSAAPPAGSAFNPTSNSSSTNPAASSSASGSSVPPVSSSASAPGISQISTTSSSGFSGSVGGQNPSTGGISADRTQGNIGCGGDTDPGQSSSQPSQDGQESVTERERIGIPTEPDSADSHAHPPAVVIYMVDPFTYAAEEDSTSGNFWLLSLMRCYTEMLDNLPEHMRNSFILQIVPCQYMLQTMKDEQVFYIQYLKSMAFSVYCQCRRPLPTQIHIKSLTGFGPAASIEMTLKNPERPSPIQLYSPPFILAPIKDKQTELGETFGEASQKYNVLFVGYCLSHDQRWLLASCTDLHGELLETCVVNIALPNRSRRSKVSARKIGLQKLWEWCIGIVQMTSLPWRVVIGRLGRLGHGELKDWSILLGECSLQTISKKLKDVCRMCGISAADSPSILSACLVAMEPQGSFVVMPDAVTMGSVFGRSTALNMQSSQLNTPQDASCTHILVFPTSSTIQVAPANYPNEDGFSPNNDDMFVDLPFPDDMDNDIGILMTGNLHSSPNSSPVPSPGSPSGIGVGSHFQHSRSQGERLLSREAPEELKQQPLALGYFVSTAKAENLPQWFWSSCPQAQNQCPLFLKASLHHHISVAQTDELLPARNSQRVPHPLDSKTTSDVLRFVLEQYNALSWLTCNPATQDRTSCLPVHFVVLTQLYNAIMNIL
UniProt Q9BVC4, sequence (Q9BVC4 whole entry, looked up): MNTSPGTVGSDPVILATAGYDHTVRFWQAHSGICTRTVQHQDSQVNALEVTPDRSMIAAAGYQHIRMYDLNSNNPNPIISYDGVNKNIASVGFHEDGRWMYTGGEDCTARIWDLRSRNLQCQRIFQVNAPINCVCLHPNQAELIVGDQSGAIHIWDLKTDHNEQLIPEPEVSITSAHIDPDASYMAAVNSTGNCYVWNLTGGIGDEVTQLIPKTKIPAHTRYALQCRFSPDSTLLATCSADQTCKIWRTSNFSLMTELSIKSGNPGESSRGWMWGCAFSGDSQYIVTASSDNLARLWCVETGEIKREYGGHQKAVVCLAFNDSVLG
UniProt Q93074, sequence (Q93074 whole entry, looked up): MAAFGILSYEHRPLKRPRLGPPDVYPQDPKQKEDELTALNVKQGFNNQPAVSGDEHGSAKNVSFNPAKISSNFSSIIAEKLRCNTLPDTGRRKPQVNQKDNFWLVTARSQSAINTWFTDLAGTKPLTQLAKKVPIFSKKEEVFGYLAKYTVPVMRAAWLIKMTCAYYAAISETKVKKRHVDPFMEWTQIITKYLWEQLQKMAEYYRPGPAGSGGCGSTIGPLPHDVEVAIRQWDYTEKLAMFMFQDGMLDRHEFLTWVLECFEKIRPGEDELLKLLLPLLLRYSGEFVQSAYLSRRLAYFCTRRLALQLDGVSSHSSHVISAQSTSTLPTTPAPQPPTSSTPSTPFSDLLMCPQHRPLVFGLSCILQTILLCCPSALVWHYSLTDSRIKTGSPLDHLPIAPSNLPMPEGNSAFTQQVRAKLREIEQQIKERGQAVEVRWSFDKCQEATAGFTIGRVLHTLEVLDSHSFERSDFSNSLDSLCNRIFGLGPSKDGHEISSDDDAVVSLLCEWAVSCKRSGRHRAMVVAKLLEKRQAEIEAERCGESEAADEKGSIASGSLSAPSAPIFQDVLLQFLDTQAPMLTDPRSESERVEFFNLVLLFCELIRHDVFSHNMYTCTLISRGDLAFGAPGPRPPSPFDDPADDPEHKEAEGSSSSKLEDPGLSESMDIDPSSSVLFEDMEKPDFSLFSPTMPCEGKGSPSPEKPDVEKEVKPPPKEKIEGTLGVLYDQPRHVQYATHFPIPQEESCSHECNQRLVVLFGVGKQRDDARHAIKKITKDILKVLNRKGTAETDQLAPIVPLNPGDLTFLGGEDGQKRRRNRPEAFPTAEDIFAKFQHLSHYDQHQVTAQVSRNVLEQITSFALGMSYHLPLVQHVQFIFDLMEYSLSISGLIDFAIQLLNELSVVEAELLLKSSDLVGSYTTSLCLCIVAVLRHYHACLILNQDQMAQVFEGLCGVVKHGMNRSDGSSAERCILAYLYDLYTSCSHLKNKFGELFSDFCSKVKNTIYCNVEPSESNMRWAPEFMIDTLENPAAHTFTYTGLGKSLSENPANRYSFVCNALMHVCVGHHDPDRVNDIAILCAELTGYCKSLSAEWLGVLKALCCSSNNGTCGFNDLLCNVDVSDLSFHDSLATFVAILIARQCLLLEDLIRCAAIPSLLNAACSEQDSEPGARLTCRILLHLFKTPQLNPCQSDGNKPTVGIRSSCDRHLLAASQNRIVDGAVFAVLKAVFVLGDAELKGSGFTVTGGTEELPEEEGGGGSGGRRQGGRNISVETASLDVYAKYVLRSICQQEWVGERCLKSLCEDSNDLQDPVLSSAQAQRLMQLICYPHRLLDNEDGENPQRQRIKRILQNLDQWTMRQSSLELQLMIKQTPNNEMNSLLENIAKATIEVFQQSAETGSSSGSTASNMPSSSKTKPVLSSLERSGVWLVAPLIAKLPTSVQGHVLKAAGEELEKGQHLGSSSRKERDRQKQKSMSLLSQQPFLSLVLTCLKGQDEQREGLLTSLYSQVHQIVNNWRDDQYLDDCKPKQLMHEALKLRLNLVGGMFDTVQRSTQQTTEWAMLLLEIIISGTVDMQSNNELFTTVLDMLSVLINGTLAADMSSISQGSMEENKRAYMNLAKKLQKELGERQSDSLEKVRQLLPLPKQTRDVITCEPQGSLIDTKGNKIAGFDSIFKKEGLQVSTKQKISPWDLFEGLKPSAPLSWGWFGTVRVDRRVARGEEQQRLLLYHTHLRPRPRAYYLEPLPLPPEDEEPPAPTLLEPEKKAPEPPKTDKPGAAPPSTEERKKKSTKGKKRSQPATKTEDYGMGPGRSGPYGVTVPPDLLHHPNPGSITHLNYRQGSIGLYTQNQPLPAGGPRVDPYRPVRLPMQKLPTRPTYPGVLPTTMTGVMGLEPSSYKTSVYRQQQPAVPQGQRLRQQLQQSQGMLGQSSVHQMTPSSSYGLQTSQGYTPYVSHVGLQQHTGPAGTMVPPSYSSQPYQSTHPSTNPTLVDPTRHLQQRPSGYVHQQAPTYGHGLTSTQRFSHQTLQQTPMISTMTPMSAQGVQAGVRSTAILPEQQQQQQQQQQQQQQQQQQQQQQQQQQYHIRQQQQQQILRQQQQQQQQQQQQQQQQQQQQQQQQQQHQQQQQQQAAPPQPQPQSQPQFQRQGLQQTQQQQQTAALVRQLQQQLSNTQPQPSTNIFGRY
UniProt Q7Z3D4, sequence (Q7Z3D4 whole entry, looked up): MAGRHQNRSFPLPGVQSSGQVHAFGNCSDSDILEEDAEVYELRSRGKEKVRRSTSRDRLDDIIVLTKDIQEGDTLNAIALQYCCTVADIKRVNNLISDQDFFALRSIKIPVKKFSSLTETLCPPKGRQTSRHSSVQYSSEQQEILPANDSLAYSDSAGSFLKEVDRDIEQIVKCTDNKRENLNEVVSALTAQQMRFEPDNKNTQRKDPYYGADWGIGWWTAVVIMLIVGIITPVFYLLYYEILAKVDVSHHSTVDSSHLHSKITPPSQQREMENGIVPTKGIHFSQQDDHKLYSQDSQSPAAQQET
UniProt O95777, sequence (O95777 whole entry, looked up): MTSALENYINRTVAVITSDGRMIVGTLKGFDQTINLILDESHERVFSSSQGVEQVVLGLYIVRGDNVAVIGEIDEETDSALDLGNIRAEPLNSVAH

Compound in this assay: C[C@H](C1=CC=C(C=C1)C(=O)NC2=C3C=CNC3=NC=C2)N
The experiment in a line: log2 fold change, soluble protein after heating vs DMSO (PISA); higher = thermal stabilisation; K562 lysate, 10 uM; active = over 0.2 and 3.5 SD of the protein, either way, in both replicates (recomputed). In outline: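 K562 pellets were dounce-homogenised in PBS pH 7.4 with 1 mM MgCl2, and the crude extract at 1 mg/mL protein was treated with 10 μM compound for 30 min. Aliquots were heated for 3 min across 48°C-58°C, pooled, and brought to 0.5% NP-40 at 4°C; soluble protein was the supernatant after 21,000xg for 90 min. Soluble protein was quantified by TMTpro 16plex LC-MS/MS with channel sums equalised, and reported as log2 fold change in thermal stability against DMSO controls, with values from duplicates.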
As to LARS2 (UniProt Q15031), the log2 fold change was 0.014.
To LYSMD3 (UniProt Q7Z3D4) belongs -0.273; to MARK3 (UniProt P27448), 0.043; to MAP2K2 (UniProt P36507), 0.207.
To MAD2L1BP isoform 3 (UniProt Q15013) belongs 0.022.
On to MOCS1 isoform 8 (UniProt Q9NZB8), for which the log2 fold change was -0.078.
With LRRC40 (UniProt Q9H9A6), the log2 fold change was 0.015.
Regarding MPZL1 (UniProt O95297), the log2 fold change is 0.132.
MON2 isoform 5 (UniProt Q7Z3U7): the log2 fold change is -0.042.
In the case of LLGL1 (UniProt Q15334), the log2 fold change is 0.263 (active).
MRPL10 isoform 2 (UniProt Q7Z7H8): the log2 fold change was 0.152.
As for LIMS1 isoform 3 (UniProt P48059), the log2 fold change was -0.045.
The result for MED12 isoform 2 (UniProt Q93074) reads 0.002; that for METTL7A (UniProt Q9H8H3), -0.019; that for MED17 (UniProt Q9NVC6), -0.058.
On to LSM8 (UniProt O95777), for which the log2 fold change is -0.028.
Consider MFF isoform 2 (UniProt Q9GZY8), for which the log2 fold change is -0.239 (active).
Regarding LARS (UniProt Q9P2J5), the log2 fold change was 0.047.
Take MAPK9 (UniProt P45984): the log2 fold change was 0.026.
Take MED13L (UniProt Q71F56): the log2 fold change is -0.047.
The result for MACROD1 (UniProt Q9BQ69) reads 0.084; that for MRPL46 (UniProt Q9H2W6), 0.452 (active); that for MGST1 (UniProt P10620), 0.22 (active).
MGAT5 (UniProt Q09328): the log2 fold change was 0.098.
On to MAT2B (UniProt Q9NZL9), for which the log2 fold change was 0.063.
MCMBP (UniProt Q9BTE3): the log2 fold change was 0.048.
The result for MICB, A0A140T979 reads -0.042; that for LSS (UniProt P48449), 0.01; that for MORF4L1 isoform 2 (UniProt Q9UBU8), -0.058.
Take MAPKAPK3 (UniProt Q16644): the log2 fold change is 0.034.
In the case of KPNA4 (UniProt O00629), the log2 fold change was -0.217 (active).
The result for LIG3 (UniProt P49916) reads -0.008; that for MAP4 (UniProt E7EVA0), -0.096; that for MLST8 (UniProt Q9BVC4), -0.034.
Regarding LSG1 (UniProt Q9H089), the log2 fold change is -0.099.
The result for MPP1 (UniProt Q00013) reads -0.006; that for LRWD1 (UniProt Q9UFC0), -0.011.
The result for MBD2 (UniProt Q9UBB5) reads -0.035; that for MCU (UniProt Q8NE86), -0.03.
